According to PubChem BioAssay (Tox21):
Where “and” joins values, the source holds several entries; their conditions need not be identical. Equal values may be shown once. Results filed as inconclusive are left out. Some compounds were tested as several samples or in several runs, with calls that do not always agree. Calls of active or inactive are those of the source. The call rests on the fitted dose curve; in most records, active means well fitted curve in the direction sought with a large enough effect in the repeat runs; inconclusive means weak or mixed curves; inactive means no such curve, though single readings can be large; an effect the other way counts as inactive or inconclusive. Starred links: 1 amine or outer side, 2 acyl side, 3 side chain; linkers in the order of their positions; H or OH if unused. Positions of bridges follow the written chain, without caps; N, C: chain ends. Non-standard residues stand in square brackets, D forms with d. Residues, ends and D or L forms follow the SMILES beside them. Chains are numbered I, II in the order given. Actinocin(9to1) = Cc1c2oc3c(C)ccc(C(=O)[*:1])c3nc-2c(C(=O)[*:2])c(N)c1=O; NMeV = CN[C@H](C(=O)O)C(C)C; Sar = CNCC(=O)O

Legend:
[1] = A CellTox Green Cytotoxicity Assay to monitor cytotoxicity in HEK293 cells - 8 hour (AID 1224884); further: nearly all actives have a fitted effect of over 35% in size
How it was run: (§1)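 Homogeneous no-lysis format: HEK293 cell suspension mixed with CellTox Green reagent, seeded, incubated 5 h at 37 C/5% CO2, then dosed by pintool with compound in DMSO.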

[2] = qHTS RealTime-Glo MT Cell Viability Assay in HEK293 cells - 24 hour (AID 1224886); further: nearly all actives have a fitted effect of over 50% in size; on activity change, negative = cytotoxicity: top concentration of the series differs between compounds
How it was run: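 Viability tracked continuously by luminescence as live cells reduce a prosubstrate for NanoLuc; HEK293 cells preincubated 5 h, compound-treated at 37 C, and read at 0, 8, 16, 24, 32 and 40 h.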

[3] = qHTS RealTime-Glo MT Cell Viability Assay in HEK293 cells - 8 hour (AID 1224887); further: nearly all actives have a fitted effect of over 50% in size; on activity change, negative = cytotoxicity: top concentration of the series differs between compounds
How it was run: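 Measured as luminescence from the same continuously cultured HEK293 wells at successive time points (0, 8, 16, 24, 32, 40 h) after compound addition. Reagent present from seeding; dosing at 5 h; incubation 37 C.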

[4] = A CellTox Green Cytotoxicity Assay to monitor cytotoxicity in HEK293 cells - 16 hour (AID 1224888); further: nearly all actives have a fitted effect of over 35% in size
How it was run: as §1

[5] = qHTS RealTime-Glo MT Cell Viability Assay in HepG2 cells - 0 hour (AID 1224889); further: nearly all actives have a fitted effect of over 50% in size
How it was run: (§2)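 Viability was tracked continuously by NanoLuc luminescence from prosubstrate reduced by living HepG2 cells, at successive time points over 40 h of compound exposure. Cells with reagent were preincubated 5 h at 37 °C before compound addition.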

[6] = A CellTox Green Cytotoxicity Assay to monitor cytotoxicity in HepG2 cells - 0 hour (AID 1224882); further: nearly all actives have a fitted effect of over 35% in size
How it was run: (§3)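 Fluorescent DNA-binding dye, 600 HepG2 cells/well, 5 h preincubation then compound in DMSO; same plates read at 0–40 h, 37 C.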

[7] = A CellTox Green Cytotoxicity Assay to monitor cytotoxicity in HepG2 cells - 32 hour (AID 1224883); further: nearly all actives have a fitted effect of over 50% in size
How it was run: as §3

[8] = A CellTox Green Cytotoxicity Assay to monitor cytotoxicity in HepG2 cells - 8 hour (AID 1224890); further: nearly all actives have a fitted effect of over 45% in size
How it was run: as §3

[9] = qHTS RealTime-Glo MT Cell Viability Assay in HepG2 cells - 16 hour (AID 1224885); further: nearly all actives have a fitted effect of over 50% in size
How it was run: as §2
On the % scale 0 is the no-effect control and ±100 the full control effect; potency means the concentration at half of the fitted maximal effect.

N[C@@H]1CONC1=O
inactive: Potency [1] | Potency [2] | Potency [3] | Potency [4] | Potency [5]

O=C1CC2(CCCC2)CC(=O)N1CCCCN1CCN(c2ncccn2)CC1
49 µM (active) and inactive: Potency [2]
43.6 µM (active) and inactive: Potency [7]
inactive: Potency [6] | Potency [3] | Potency [4] | Potency [5] | Potency [8]

O=C(Nc1ccccc1SSc1ccccc1NC(=O)c1ccccc1)c1ccccc1
active: Potency [7] 49 µM
inactive: Potency [6] | Potency [9] | Potency [4] | Potency [5] | Potency [8]

C/C=C/c1ccc(OCC)c(O)c1
inactive: Potency [6] | Potency [7] | Potency [1] | Potency [2] | Potency [4] | Potency [5] | Potency [8]

O=S(=O)(O)c1ccc2nc(-c3ccccc3)[nH]c2c1
inactive: Potency [6] | Potency [7] | Potency [1] | Potency [9] | Potency [2] | Potency [3] | Potency [4] | Potency [5] | Potency [8]

O=C(Cl)c1cccc(C(=O)Cl)c1
inactive: Potency [6] | Potency [7] | Potency [1] | Potency [9] | Potency [2] | Potency [3] | Potency [4] | Potency [5] | Potency [8]

O=C1NCC2(CCN(CCc3ccccc3)CC2)O1
inactive: Potency [6] | Potency [7] | Potency [2] | Potency [3] | Potency [4] | Potency [5] | Potency [8]

c1ccc2cc3c(ccc4ccccc43)cc2c1
inactive: Potency [6] | Potency [7] | Potency [1] | Potency [2] | Potency [3] | Potency [4] | Potency [5] | Potency [8]

CCc1ccc(C(c2ccc(CC)cc2)C(Cl)Cl)cc1
inactive: Potency [6] | Potency [7] | Potency [1] | Potency [9] | Potency [4] | Potency [5] | Potency [8]

Cc1cc(OCCOCC[N+](C)(C)Cc2ccccc2)ccc1C(C)(C)CC(C)(C)C
active: Potency [7] 15.4 µM and 9.52 µM | Potency [9] 17.3 µM and 21.3 µM | Potency [2] 12.2 µM and 8.49 µM | Potency [3] 48.7 µM and 23.9 µM | Potency [4] 38.7 µM and 23.9 µM | Potency [8] 21.7 µM and 21.3 µM
inactive: Potency [6] | Potency [5]

Cc1ccc(S(=O)(=O)Oc2ccc(N=Nc3ccc(-c4ccc(N=Nc5c(O)ccc6cc(S(=O)(=O)O)cc(S(=O)(=O)O)c56)c(C)c4)cc3C)cc2)cc1
inactive: Potency [6] | Potency [7] | Potency [2] | Potency [3] | Potency [4] | Potency [8]

CCCCCCC(O)CCCCCCCCCCC(=O)O (configuration not stated)
inactive: Potency [6] | Potency [7] | Potency [1] | Potency [9] | Potency [2] | Potency [3] | Potency [4] | Potency [5] | Potency [8]

CNCCC(Oc1ccc(C(F)(F)F)cc1)c1ccccc1 (configuration not stated)
active: Potency [7] 48.4 µM and 16.9 µM | Potency [1] 26.8 µM | Potency [4] 23.9 µM
inactive: Potency [6]

c1cnc2cc3c(cc2n1)C1CNCC3C1
inactive: Potency [6] | Potency [7] | Potency [1] | Potency [2] | Potency [3] | Potency [4] | Potency [5] | Potency [8]

COC(=O)c1cccc(C(=O)OC)c1
inactive and 38.9 µM (active): Potency [6]
inactive and 43.6 µM (active): Potency [8]
inactive and 24.5 µM (active): Potency [7]
inactive: Potency [9] | Potency [2] | Potency [3] | Potency [5]

CC(COc1ccccc1)N(CCCl)Cc1ccccc1 (configuration not stated)
inactive: Potency [6] | Potency [1] | Potency [4] | Potency [5] | Potency [8]
active: Potency [7] 55.5 µM | Potency [2] 49.5 µM and 49 µM

CCn1c2ccccc2c2cc(N)ccc21
inactive: Potency [6] | Potency [7] | Potency [9] | Potency [2] | Potency [3] | Potency [4] | Potency [5] | Potency [8]

C=CC(=O)OCCCCCCOC(=O)C=C
inactive: Potency [6] | Potency [7] | Potency [4] | Potency [5] | Potency [8]
active: Potency [2] 43.6 µM

CCN(CC)C(=S)SSC(=S)N(CC)CC
56.2 µM (active) and inactive: Potency [8]
inactive: Potency [6] | Potency [5]
inactive and 56.2 µM (active): Potency [1]
active: Potency [7] 8.25 µM | Potency [2] 195 nM and 100 nM and 13.4 µM | Potency [3] 13.8 µM and 18.5 µM

NCCO
inactive: Potency [6] | Potency [7] | Potency [1] | Potency [2] | Potency [4] | Potency [5] | Potency [8]

CC[C@]1(O)C[C@@H]2CN(CCc3c([nH]c4ccccc34)[C@@](C(=O)OC)(c3cc4c(cc3OC)N(C)[C@H]3[C@@](O)(C(=O)OC)[C@H](OC(C)=O)[C@]5(CC)C=CCN6CC[C@]43[C@@H]65)C2)C1
inactive: Potency [6] | Potency [7] | Potency [1] | Potency [3] | Potency [4] | Potency [5] | Potency [8]
active: Potency [2] 0.0043 µM

CC[C@H]1CN2CCc3cc(OC)c(OC)cc3[C@@H]2C[C@@H]1C[C@H]1NCCc2cc(OC)c(OC)cc21
active: Potency [7] 49.2 µM and 21.3 µM | Potency [2] 17.4 nM and 47.7 nM
inactive: Potency [6] | Potency [9] | Potency [4] | Potency [5] | Potency [8]

CC(=O)O[C@]1(C(C)=O)CC[C@H]2[C@@H]3C[C@H](C)C4=CC(=O)CC[C@]4(C)[C@H]3CC[C@@]21C
active: Potency [2] 15.5 µM | Potency [5] 174 nM and 301 nM
inactive and 37.9 nM (active): Potency [6]
inactive: Potency [7] | Potency [9] | Potency [3] | Potency [4] | Potency [8]

CC(C)(C)c1ccc(O)c(C(C)(C)C)c1
active: Potency [7] 48.8 µM and 43.6 µM | Potency [1] 43.5 µM | Potency [2] 38.7 µM | Potency [3] 34.5 µM | Potency [4] 24.4 µM and 34.7 µM | Potency [8] 48.8 µM and 49 µM
inactive: Potency [6] | Potency [5]

NC(Cc1ccc(Cl)cc1)C(=O)O (configuration not stated)
inactive: cytotoxicity [6] -3.58% [at 0.29 µM] | cytotoxicity increase [7] -4.66% [at 0.29 µM] | cytotoxicity increase [1] 5.18% [at 0.29 µM] | activity change, negative = cytotoxic [9] -3.04% [at 0.29 µM] | activity change, negative = cytotoxicity [2] 9.19% [at 0.29 µM] | activity change, negative = cytotoxicity [3] 10.3% [at 0.29 µM] | activity change [4] -4.15% [at 0.29 µM, stronger effect = higher value] | activity change, negative = cytotoxicity [5] -2.96% [at 0.29 µM] | cytotoxicity increase [8] -8.44% [at 0.29 µM]

Cc1c2oc3c(C)ccc(C(=O)N[C@@H]4C(=O)N[C@H](C(C)C)C(=O)N5CCC[C@H]5C(=O)N(C)CC(=O)N(C)[C@@H](C(C)C)C(=O)O[C@@H]4C)c3nc-2c(C(=O)N[C@@H]2C(=O)N[C@H](C(C)C)C(=O)N3CCC[C@H]3C(=O)N(C)CC(=O)N(C)[C@@H](C(C)C)C(=O)O[C@@H]2C)c(N)c1=O (I: T[dV]P[Sar][NMeV] / II: T[dV]P[Sar][NMeV]; ester I:1-I:C, II:1-II:C; linker I:N-II:N via Actinocin(9to1))
active: Potency [7] 0.0213 µM | Potency [9] 8.47 µM and 9.52 µM | Potency [2] 16.9 nM and 23.9 nM
inactive: Potency [6] | Potency [1] | Potency [4] | Potency [5] | Potency [8]

CCN(CC)c1ccc2c(C)cc(=O)oc2c1
active: Potency [2] 34.9 µM
inactive: Potency [6] | Potency [7] | Potency [9] | Potency [3] | Potency [4] | Potency [5] | Potency [8]

Nc1ccc(O)cc1
40.4 µM (active) and inactive: Potency [2] | Potency [3]
inactive: Potency [6] | Potency [7] | Potency [1] | Potency [4] | Potency [5] | Potency [8]
57.1 µM (active) and inactive: Potency [9]

CCOC(=O)C(C)C(C)=O (configuration not stated)
inactive: Potency [6] | Potency [7] | Potency [1] | Potency [2] | Potency [4] | Potency [5] | Potency [8]

CCC(C)(Oc1ccc(C2(c3ccc(OC(C)(CC)C(=O)O)cc3)CCCCC2)cc1)C(=O)O (configuration not stated)
inactive: Potency [6] | Potency [7] | Potency [9] | Potency [2] | Potency [3] | Potency [4] | Potency [5] | Potency [8]
